# According to PubChem BioAssay (NCATS):
# “And” between values parts separate entries of the source, which are not always exact repeats. Identical values can stand only once. Inconclusive results are not listed. A call without a number means that no potency is given here. Some compounds were tested as several samples or in several runs, with calls that do not always agree. A number with no mark means an inactive call. The source made the active and inactive calls. The call rests on the fitted dose curve; in most records, active means well fitted inhibition curve with a large enough effect; inconclusive means small, poorly fitted or top-dose-only effect; inactive means flat fitted curve, though single readings scatter.
# How the values were obtained:
# PC15 = assay: qHTS profiling for inhibitors of Plasmodium falciparum proliferation (AID 504749); conditions: P. falciparum in erythrocytes, SYBR Green DNA, 72 h; series mostly up to 28.7 µM
# How it was run: (§1)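 Quantitative HTS: compounds pinned into medium, infected erythrocytes added (0.3% parasitemia, 2.5% hematocrit), 72 h culture at 37 C under 5% CO2. Saponin/Triton lysis with SYBR Green I, overnight RT, then fluorescence read.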
# PC26 = assay: as above; conditions: P. falciparum in erythrocytes, SYBR Green DNA, 72 h; series mostly up to 28.7 µM
# How it was run: as §1
# PC49 = assay: as above; conditions: P. falciparum in erythrocytes, SYBR Green DNA, 72 h; series mostly up to 28.7 µM
# How it was run: as §1
# SC27B = assay: as above; conditions: P. falciparum in erythrocytes, SYBR Green DNA, 72 h; series mostly up to 28.7 µM
# How it was run: as §1
# TAB109 = assay: as above; conditions: P. falciparum in erythrocytes, SYBR Green DNA, 72 h; series mostly up to 28.7 µM
# How it was run: as §1
# TAB113 = assay: as above; conditions: P. falciparum in erythrocytes, SYBR Green DNA, 72 h; series mostly up to 28.7 µM
# How it was run: as §1
# TAB165 = assay: as above; conditions: P. falciparum in erythrocytes, SYBR Green DNA, 72 h; series mostly up to 28.7 µM
# How it was run: as §1
# W2 = assay: as above; conditions: P. falciparum in erythrocytes, SYBR Green DNA, 72 h; series mostly up to 28.7 µM
# How it was run: as §1
# CRL-7250 = normal cell line; assay: Cytotoxic Profiling of Annotated Libraries Using Quantitative High-Throughput Screening (AID 1296008); conditions: Five cell lines viability, CellTiter-Glo ATP luminescence, 48-72 h; max response: hits give low values
# How it was run: (§2)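 Compounds were pin-transferred onto cells and incubated 48 or 72 hr at 37 degree Celsius, 95% humidity. CellTiter-Glo was added, plates sat 10 min at room temperature, then ATP-coupled luminescence was imaged as the viability read-out.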
# HEK293 = assay: as above; conditions: Five cell lines viability, CellTiter-Glo ATP luminescence, 48-72 h; max response: hits give low values
# How it was run: as §2
# Further: nearly all actives have a fitted effect of over 60% in size.
# Potency means the concentration at half of the fitted maximal effect.
structure (smiles),measurement,setting,value
Cc1cccc(Nc2ccncc2S(=O)(=O)NC(=O)NC(C)C)c1,Potency,PC15,inactive
same,Potency,PC26,inactive
same,Potency,PC49,inactive
same,Potency,SC27B,inactive
same,Potency,TAB109,inactive
same,Potency,TAB113,inactive
same,Potency,TAB165,inactive
same,Potency,W2,inactive
same,max response,CRL-7250,-14.3%
same,outcome,CRL-7250,inactive
same,max response,HEK293,1.87% and -6.16%
NC(=O)c1ccc2[nH]ccc2c1,max response,CRL-7250,-5.07%
same,max response,HEK293,-1.44%
CC(C)C1CCC(C(=O)N[C@H](Cc2ccccc2)C(=O)O)CC1 (stereo not given in full),max response,CRL-7250,-2.02% and -1.93%
same,max response,HEK293,-0.795% and -11.5%
CN(Cc1cc(Br)cc(Br)c1N)C1CCCCC1,Potency,PC15,inactive
same,Potency,PC26,inactive
same,Potency,PC49,inactive
same,Potency,SC27B,inactive
same,Potency,TAB109,inactive
same,Potency,TAB113,inactive
same,Potency,W2,4.26 µM (active)
same,max response,CRL-7250,1.14%
same,outcome,CRL-7250,inactive
same,outcome,HEK293,inactive
O=C(NCC1CN(c2ccc(N3CCOCC3=O)cc2)C(=O)O1)c1ccc(Cl)s1 (stereo not given),outcome,CRL-7250,inactive
same,max response,HEK293,-28.8%
CCOC(=O)c1ccc(OC(=O)CCCCCN=C(N)N)cc1,Potency,PC49,inactive
same,Potency,SC27B,inactive
same,max response,CRL-7250,1.52%
same,outcome,CRL-7250,inactive
same,max response,HEK293,-2.03%
same,outcome,HEK293,inactive
COc1cc2c(Nc3ccc(Br)cc3F)ncnc2cc1OCC1CCN(C)CC1,Potency,PC15,7.08 µM (active)
same,Potency,SC27B,2.82 µM (active)
same,Potency,TAB109,2.24 µM (active)
same,Potency,TAB113,2.24 µM (active)
same,Potency,TAB165,3.55 µM (active)
same,Potency,W2,3.38 µM (active)
same,Potency,CRL-7250,18.7 µM (active)
same,outcome,CRL-7250,inactive
CC1=CC(=O)c2ccccc2C1=O,Potency,PC26,inactive
same,Potency,PC49,inactive
same,Potency,SC27B,inactive
same,Potency,TAB109,inactive
same,Potency,TAB113,inactive
same,Potency,TAB165,inactive
same,Potency,W2,6.01 µM (active)
same,max response,CRL-7250,3.35%
same,outcome,CRL-7250,inactive
NC1(c2ccc(-c3nc4ccn5c(=O)[nH]nc5c4cc3-c3ccccc3)cc2)CCC1,max response,CRL-7250,-3.3%
same,Potency,HEK293,3.32 µM (active) and 2.37 µM (active) and 3.26 µM (active)
CCC(=O)O[C@]1(C(=O)SCF)[C@H](C)C[C@H]2[C@@H]3C[C@H](F)C4=CC(=O)C=C[C@]4(C)[C@@]3(F)[C@@H](O)C[C@@]21C,outcome,CRL-7250,inactive
same,max response,HEK293,1.44% and 1.99%
CC(C)(C)NC(=O)[C@H]1CC[C@H]2[C@@H]3CC[C@H]4NC(=O)C=C[C@]4(C)[C@H]3CC[C@]12C,max response,CRL-7250,-15.1% and -1.46%
same,max response,HEK293,-5.16%
COCCCOc1cc(C[C@@H](C[C@H](N)[C@@H](O)C[C@H](C(=O)NCC(C)(C)C(N)=O)C(C)C)C(C)C)ccc1OC,max response,CRL-7250,-2.04%
same,outcome,HEK293,inactive
O=C(O)C1CCCN(CCC=C(c2ccccc2)c2ccccc2)C1 (stereo not given),outcome,CRL-7250,inactive
same,max response,HEK293,3.73%
Cn1nnc2c(C(N)=O)ncn2c1=O,Potency,PC15,inactive
same,Potency,PC26,inactive
same,Potency,PC49,inactive
same,Potency,SC27B,inactive
same,Potency,TAB109,inactive
same,Potency,TAB113,inactive
same,Potency,TAB165,inactive
same,Potency,W2,inactive
same,max response,CRL-7250,3.05%
same,outcome,CRL-7250,inactive
same,max response,HEK293,1.76% and -7.24%
Nc1nc(=S)c2[nH]cnc2[nH]1,Potency,CRL-7250,18.8 µM (active)
same,Potency,HEK293,3.76 µM (active) and 9.35 µM (active)
C[C@]12C=CC(=O)C=C1CC[C@@H]1[C@@H]2C(=O)C[C@@]2(C)[C@H]1CC[C@]2(O)C(=O)CO,Potency,PC15,inactive
same,Potency,PC26,inactive
same,Potency,PC49,inactive
same,Potency,SC27B,inactive
same,Potency,TAB109,inactive
same,Potency,TAB165,inactive
same,Potency,W2,inactive
same,max response,CRL-7250,2.58%
same,outcome,CRL-7250,inactive
CCN1CCCC1CNC(=O)c1cc(S(N)(=O)=O)ccc1OC (stereo not given),outcome,CRL-7250,inactive
same,max response,HEK293,-9.26%
CC(C)C[C@H](NC(=O)[C@H](CCc1ccccc1)NC(=O)CN1CCOCC1)C(=O)N[C@@H](Cc1ccccc1)C(=O)N[C@@H](CC(C)C)C(=O)[C@@]1(C)CO1,Potency,CRL-7250,211 nM (active) and 209 nM (active)
same,Potency,HEK293,37.6 nM (active) and 23.5 nM (active)
CO[C@@H]1[C@@H](OC(N)=O)[C@@H](O)[C@H](Oc2ccc3c(O)c(NC(=O)c4ccc(O)c(CC=C(C)C)c4)c(=O)oc3c2C)OC1(C)C,max response,CRL-7250,0.852% and -24.9%
same,outcome,HEK293,inactive
NCCCC(O)(P(=O)(O)O)P(=O)(O)O,Potency,PC15,inactive
same,Potency,PC26,inactive
same,Potency,PC49,inactive
same,Potency,SC27B,inactive
same,Potency,TAB109,inactive
same,Potency,TAB113,inactive
same,Potency,TAB165,inactive
same,Potency,W2,inactive
same,outcome,CRL-7250,inactive
same,max response,HEK293,-8.5% and -22.9%
Cc1ccnc2c1NC(=O)c1cccnc1N2C1CC1,Potency,PC15,inactive
same,Potency,PC26,inactive
same,Potency,PC49,inactive
same,Potency,SC27B,inactive
same,Potency,TAB109,inactive
same,Potency,TAB113,inactive
same,Potency,TAB165,inactive
same,Potency,W2,inactive
same,outcome,CRL-7250,inactive
same,max response,HEK293,-12% and -5.59%
CCCc1cc(C(N)=S)ccn1,Potency,PC15,inactive
same,Potency,PC26,inactive
same,Potency,PC49,inactive
same,Potency,SC27B,inactive
same,Potency,TAB109,inactive
same,Potency,TAB113,inactive
same,Potency,TAB165,inactive
same,Potency,W2,inactive
same,outcome,CRL-7250,inactive
same,max response,HEK293,-0.75% and -9.47%
CCN[C@H]1C[C@H](C)S(=O)(=O)c2sc(S(N)(=O)=O)cc21,max response,CRL-7250,-1.48% and 1.03%
same,max response,HEK293,-5.09%
same,outcome,HEK293,inactive
COc1cc(NS(=O)(=O)c2ccc(N)cc2)nc(OC)n1,Potency,PC15,inactive
same,Potency,PC49,inactive
same,Potency,SC27B,inactive
same,Potency,TAB109,inactive
same,Potency,TAB113,inactive
same,Potency,TAB165,inactive
same,Potency,W2,inactive
same,max response,CRL-7250,-1.11% and -2.3%
same,max response,HEK293,4.64% and 3.91%
